A word on the AC50: it is the midpoint of the concentration-response curve, whichever way the signal moves.

Results filed as inconclusive are left out. The source made the active and inactive calls. The calls were made as follows: active = hit-call score of the fitted dose curve at least 0.9, where 1 is the maximum; inconclusive = response in the unintended direction; inactive = score below 0.9.

The record followed here is PubChem BioAssay (EPA / NIEHS).

human Vascular Endothelial Growth Factor Receptor 2 (VEGFR2), KDR (gene 3791), sequence (P35968 whole entry, looked up): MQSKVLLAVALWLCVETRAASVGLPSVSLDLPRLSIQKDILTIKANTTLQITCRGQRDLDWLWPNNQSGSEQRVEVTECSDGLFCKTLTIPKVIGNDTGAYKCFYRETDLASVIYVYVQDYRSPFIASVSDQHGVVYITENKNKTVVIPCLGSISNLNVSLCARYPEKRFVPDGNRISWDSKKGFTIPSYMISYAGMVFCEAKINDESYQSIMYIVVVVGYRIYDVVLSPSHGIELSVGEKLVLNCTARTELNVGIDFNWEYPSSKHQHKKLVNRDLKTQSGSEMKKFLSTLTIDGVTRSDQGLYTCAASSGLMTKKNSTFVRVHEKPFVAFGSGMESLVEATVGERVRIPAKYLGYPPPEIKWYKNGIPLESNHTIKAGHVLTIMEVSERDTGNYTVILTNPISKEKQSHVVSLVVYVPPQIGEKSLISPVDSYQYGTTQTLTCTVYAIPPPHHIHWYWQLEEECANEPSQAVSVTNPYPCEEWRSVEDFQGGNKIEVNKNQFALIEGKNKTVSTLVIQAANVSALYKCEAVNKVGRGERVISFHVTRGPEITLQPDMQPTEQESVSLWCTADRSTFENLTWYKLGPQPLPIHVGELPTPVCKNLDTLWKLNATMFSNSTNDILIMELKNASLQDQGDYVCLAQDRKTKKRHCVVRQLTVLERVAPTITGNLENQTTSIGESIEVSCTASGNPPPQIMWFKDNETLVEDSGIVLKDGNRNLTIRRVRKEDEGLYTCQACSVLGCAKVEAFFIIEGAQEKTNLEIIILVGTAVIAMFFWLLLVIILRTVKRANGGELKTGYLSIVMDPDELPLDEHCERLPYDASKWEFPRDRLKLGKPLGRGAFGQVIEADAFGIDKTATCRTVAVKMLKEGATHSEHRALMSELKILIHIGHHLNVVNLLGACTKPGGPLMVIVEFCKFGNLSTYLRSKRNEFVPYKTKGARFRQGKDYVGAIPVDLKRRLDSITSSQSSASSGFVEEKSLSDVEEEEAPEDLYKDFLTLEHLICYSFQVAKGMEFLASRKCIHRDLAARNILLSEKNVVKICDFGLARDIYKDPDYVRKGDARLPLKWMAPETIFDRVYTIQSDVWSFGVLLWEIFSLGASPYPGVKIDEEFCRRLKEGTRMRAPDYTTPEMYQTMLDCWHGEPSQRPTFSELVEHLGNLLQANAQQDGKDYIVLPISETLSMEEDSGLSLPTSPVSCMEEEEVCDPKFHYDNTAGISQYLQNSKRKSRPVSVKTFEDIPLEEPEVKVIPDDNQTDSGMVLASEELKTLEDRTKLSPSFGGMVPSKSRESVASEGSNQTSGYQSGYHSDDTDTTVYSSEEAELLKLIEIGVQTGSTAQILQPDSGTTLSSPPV
rabbit Imidazoline 2 Central (I2C), CKB (gene 100009085), sequence (P00567 whole entry, looked up): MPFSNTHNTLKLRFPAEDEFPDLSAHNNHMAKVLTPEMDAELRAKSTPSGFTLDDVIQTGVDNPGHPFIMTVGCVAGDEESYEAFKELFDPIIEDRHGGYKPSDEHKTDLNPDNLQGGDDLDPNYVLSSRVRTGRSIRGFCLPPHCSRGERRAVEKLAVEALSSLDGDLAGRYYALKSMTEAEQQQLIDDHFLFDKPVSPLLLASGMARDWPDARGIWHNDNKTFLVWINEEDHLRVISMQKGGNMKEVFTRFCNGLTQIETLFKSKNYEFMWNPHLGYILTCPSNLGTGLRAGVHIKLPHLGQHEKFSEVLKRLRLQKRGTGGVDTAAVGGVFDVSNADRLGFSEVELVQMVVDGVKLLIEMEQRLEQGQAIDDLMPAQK
human Tyrosine Protein Kinase Receptor Tie-2 (Tie2), TEK (gene 7010), sequence (Q02763 whole entry, looked up): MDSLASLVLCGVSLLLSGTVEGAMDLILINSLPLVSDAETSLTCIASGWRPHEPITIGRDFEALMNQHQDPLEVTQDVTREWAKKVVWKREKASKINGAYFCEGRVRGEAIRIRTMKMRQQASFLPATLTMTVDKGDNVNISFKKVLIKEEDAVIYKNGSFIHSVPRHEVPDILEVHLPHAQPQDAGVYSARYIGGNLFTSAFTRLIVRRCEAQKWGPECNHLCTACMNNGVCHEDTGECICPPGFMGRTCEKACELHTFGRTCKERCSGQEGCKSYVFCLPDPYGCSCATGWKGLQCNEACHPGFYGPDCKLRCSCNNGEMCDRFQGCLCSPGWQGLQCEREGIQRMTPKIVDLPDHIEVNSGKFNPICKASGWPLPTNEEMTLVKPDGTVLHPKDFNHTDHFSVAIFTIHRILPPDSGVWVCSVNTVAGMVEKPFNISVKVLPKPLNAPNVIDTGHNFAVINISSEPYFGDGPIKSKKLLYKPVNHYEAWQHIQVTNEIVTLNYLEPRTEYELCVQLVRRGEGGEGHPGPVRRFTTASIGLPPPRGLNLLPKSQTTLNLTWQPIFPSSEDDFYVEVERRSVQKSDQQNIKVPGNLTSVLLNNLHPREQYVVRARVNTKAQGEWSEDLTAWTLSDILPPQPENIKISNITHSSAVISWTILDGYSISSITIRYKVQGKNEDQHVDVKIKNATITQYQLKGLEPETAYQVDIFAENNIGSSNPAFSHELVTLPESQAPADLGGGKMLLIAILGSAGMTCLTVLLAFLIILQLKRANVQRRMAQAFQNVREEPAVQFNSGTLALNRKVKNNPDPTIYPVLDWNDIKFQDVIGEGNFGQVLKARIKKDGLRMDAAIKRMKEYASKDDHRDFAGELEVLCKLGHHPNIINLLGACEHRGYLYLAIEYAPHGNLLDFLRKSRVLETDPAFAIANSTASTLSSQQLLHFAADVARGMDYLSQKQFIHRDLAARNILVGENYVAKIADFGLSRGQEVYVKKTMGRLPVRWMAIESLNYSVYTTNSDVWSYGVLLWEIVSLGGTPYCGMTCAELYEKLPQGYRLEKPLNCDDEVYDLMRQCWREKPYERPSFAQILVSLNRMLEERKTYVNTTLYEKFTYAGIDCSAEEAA

One experiment concerns the target human Tyrosine Protein Kinase Receptor Tie-2 (Tie2), TEK (gene 7010) (UniProt Q02763). Put plainly: NVS_ENZ_hTie2: NovaScreen (NVS) Enzymatic Assay for human Tyrosine Protein Kinase Receptor Tie-2 (Tie2) (AID 2283225). How it is done: NVS_ENZ_hTie2 is a biochemical, single-readout assay that uses extracted gene-proteins in a cell-free assay. Measurements were taken 1 hour after chemical dosing in a 384-well plate.NVS_ENZ_hTie2 is one of one assay component(s) measured or calculated from the NVS_ENZ_hTie2 assay. It is designed to make measurements of enzyme activity, a form of enzyme reporter, as detected with fluorescence intensity signals by Fluorescence and electrophoretic mobility shift technology.Data from the assay component NVS_ENZ_hTie2 was analyzed into 1 assay endpoint. This assay endpoint, NVS_ENZ_hTie2, was analyzed in the positive analysis fitting direction relative to DMSO as the negative control and baseline of activity. Using a type of enzyme reporter, loss-of-signal activity can be used to understand changes in the enzymatic activity as they relate to the gene TEK. Furthermore, this assay endpoint can be referred to as a primary readout, because this assay has produced multiple assay endpoints where this one serves a enzymatic activity function. To generalize the intended target to other relatable targets, this assay endpoint is annotated to the kinase intended target family, where the subfamily is receptor tyrosine kinase.
Binding assays used specific radioligands (tritiated, iodinated) with non-radioactive competitive displacement ligands in agonist or antagonist protocols (as indicated) and various reference compounds and inhibitors to titrate specific binding to receptors and transporters. Most enzyme assays (CYPs, kinases, phosphatases, proteases, HDACs) used recombinant protein and specific substrates (fluorescence mostly, some colorimetric and radioactive) and inhibitors, followed by a biochemical separation of substrate and product. All assays for the biochemical HTS were initially run in duplicate at a single concentration (10 uM for CYP450 assays and 25 uM for all others). Assay-chemical combinations meeting a pre-defined threshold (e.g., 30% inhibition and other criteria defined below) were then run in singleton concentration-response format with maximum concentration of 20 uM for CYPs and 50 uM for all others. Each assay was run with positive and negative controls, and concurrent controls on every plate. The follow-up (secondary) screen tested active chemical-pairs in concentration series, as well as a few additional assays not tested in the primary screen, some selected negative inactives, and several cases re-run in the concentration series for confirmatory purposes.
For the compound `O=P1(N(CCCl)CCCl)NCCCO1` (stereo not drawn), the result was inactive. On the same count and under the same terms, for `CSC(C)(C)C=NO` the value was “inactive”; for `CC(C)(C)OOC(C)(C)C`, “inactive”. Still for that read-out and setting: to `CC1(C)CN=C(NN=C(/C=C/c2ccc(C(F)(F)F)cc2)/C=C/c2ccc(C(F)(F)F)cc2)NC1` belongs “inactive”. For the compound `O=c1ssc(Cl)c1Cl`, the outcome was inactive.

The target in the next experiment is rabbit Imidazoline 2 Central (I2C), CKB (gene 100009085) (UniProt P00567). As to the kind of experiment: NVS_ENZ_rabI2C: NovaScreen (NVS) Enzymatic Assay for rabbit Imidazoline 2 Central (I2C) (AID 2283228). An outline of the steps:
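Rabbit brain membranes, cell-free; readout by filter-based scintillation counting 1.5 hours after dosing, loss of signal vs DMSO. Initial duplicate test at 25 uM, then concentration-response with 50 uM top concentration.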
As to `Cc1cccc(N)c1`, the compound was called inactive.

Consider `Cc1ccc(N)cc1N`, for which the result was inactive. On to `Nc1ccc2ccccc2c1`, for which the AC50 was 13.7 µM (active).

The next experiment has as its target human Vascular Endothelial Growth Factor Receptor 2 (VEGFR2), KDR (gene 3791) (UniProt P35968). Put plainly: NVS_ENZ_hVEGFR2: NovaScreen (NVS) Enzymatic Assay for human Vascular Endothelial Growth Factor Receptor 2 (VEGFR2) (AID 2283230). An outline of the steps:
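Cell-free recombinant VEGFR2 kinase, fluorescent substrate with electrophoretic mobility-shift separation; read 1 h after dosing. Screened at 25 uM in duplicate, hits to concentration-response up to 50 uM; loss-of-signal versus DMSO.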
For the compound `CCCCN(CCCC)SN(C)C(=O)Oc1cccc2c1OC(C)(C)C2`, the outcome was inactive.

With `Cc1cccc(N)c1`, the compound was called inactive.

On to `ClC1=C(Cl)C2(Cl)C3C(Cl)C(Cl)CC3C1(Cl)C2(Cl)Cl` (stereo not drawn), for which the outcome was inactive. On the same count and under the same terms, to `O=c1ssc(Cl)c1Cl` belongs “inactive”. For `CCCN(CCC)c1c([N+](=O)[O-])cc(C(C)C)cc1[N+](=O)[O-]`, the call was inactive.
